According to the supplement of paper PMC10338343:
± gives the standard deviation.

Each sequence was assayed on EfPiwi piRISC loaded with L1MC piRNA (26 nt) (assay: pre-steady-state target cleavage rate (min^-1); auxiliary factor: none (no Gtsf1); guide: L1MC piRNA 5'p-UAACUAAAUACUAUGCAAGCUGUAGG; MIWI and MILI are mouse PIWI proteins and EfPiwi is from a freshwater sponge; tags in brackets are library labels; higher = faster piRNA-guided slicing of the target).
Protocol: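 Cleave-'n-Seq: a library of target RNAs (target site in constant flanks) at […] was incubated with 1 nM active freshwater sponge Ephydatia fluviatilis Piwi piRISC (synthetic 5'-monophosphorylated piRNA guide) with or without 500 nM EmGtsf1 at 33 °C for 1 min to 16 h. Uncleaved targets were sequenced and the pooled three trials fitted to a burst-and-steady-state model to give the pre-steady-state cleavage rate (min^-1). Sequence is the target site only. Fits with R² ≤ 0 are excluded.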

Sequence | pre-steady-state target cleavage rate
UCCUGGAUCUGCUUGCAUAGUAUAUAGUUA | 0.011 ± 0.0069
UCCUGGAUGAGCUUGCAUAGUAAUUAGAAA | < 0.0001
UCCUGGAUGUCGUUACAUAGUAUUUAGUUA | < 0.0001
UCCUGGAUGUCGAAGCAUAGAUAUUUAGUUA | < 0.0001
UCCUGGAUCUGCUUGCAUAGUAAUUAGUUA | 0.0241 ± 0.0099
UCCUGGAUGUCGAACGUUAGUAUUUAUGUUA | < 0.0001
UCCUGGAUGUCGAACGUAUCUAUUCAGUUA | < 0.0001
UCCUGGAUGUCGUUGCAUAGUAUAUAGAUA | < 0.0001
UCCUGGAUGUGCUUGCAUAGUCUUUAGUUA | 0.00821 ± 0.0047
UCCUGGAUGUCGAACGUAUGAAUUUAGAUA | < 0.0001
UCCUGGAUGUCGAACGUAUGUAUUUAUUA | < 0.0001
UCCUGGAUGUCGAACCUAUGUAUUUAGUUA | < 0.0001
UCCUGGAUGUCGAACGUUAAUAUUUAGUUA | < 0.0001
UCCUGGAUGUCGAACCAUUCAAUUUAGUUA | < 0.0001
UCCUCCUACACCUUCCAUAGUAUUUAGUUA | < 0.0001
UCCUGGAUGUCCUUGCAAUCAUAAAUCAAA [g14:g19:cont:t1A] | < 0.0001
UCCUGGAUGUGCAUGCAUAGUAUUUACUUA | < 0.0001
UCCUGGAUGUCGAACCAUACGUAUUUAGUUA | < 0.0001
UCCUGGAUGUCGAACGAUAUAUUUAGUUA | < 0.0001
UCCUGGAUGUCGAUGCAUAGUAUUAUGUUA | < 0.0001

Sequence | pre-steady-state target cleavage rate
UCCUGGAUGUCGAACGUAUCUAUUUGGUUA | < 0.0001
UCCUGCAUGAGCUUGCAUAGUAUUUAGAAA | < 0.0001
UCCUGGAUGAGCUUGGAUUGUAUUUAGUUA | < 0.0001
UCCUGCUACAGGAAGCAUAGUAUUUACAAA | < 0.0001
UCCUGGAUGUCGAACGUAUCUAUUUAUUUA | < 0.0001
UCCUGGAUGUCGAACGUAUGUCUUUAGUUA | < 0.0001
UCCUGGAUGUCGAAGCAUAGUAUAUUAGUUA | < 0.0001
UCCUGGAUGUCGAACGUAAUGUAUUUAGUUA | < 0.0001
UCCUGGAUGAGCUUGCAUAGUAGUUAGUUA | 0.00517 ± 0.0042
UCCUGGAUGUCCUUGCAUAAGUAUUUAGUUA | < 0.0001
UCCUGGAUCAGCUUGCAUAGUAUUUACUUA | < 0.0001
UCCUGGAACAGCUUGUAUAGUAUUUAGUUA | 0.00519 ± 0.0044
UCCUGGAUCAGCUUGCAUAGUACUUUAGUUA | 0.00468 ± 0.0038
UCCUGGAUGUCGAACGUUAGUAAUUAGUAA | < 0.0001
UCCUGGAUGUCGAUGCAUUGAAUUUAGUUA | < 0.0001
UCCUCCUACAGCUUGCAUAGAAUUUUCAAA | < 0.0001
UCCUCCUACAGCUUCCAUAGUAUAUAGUUA | < 0.0001
UCCUGGAACAGCUUGCAUAGUAUUAACAAA | < 0.0001
UCCUGGAUGUCGAAGCAUAGUAUAAUCAAA [g8:g16:cont:t1A] | < 0.0001
UCCUGGAUGUCGAACGUUAGUUUUUUGUUA | < 0.0001
